The nature of assay [1]: S16 Schwann cell PMP22 intronic element firefly luciferase assay (AID 624032). Note: nearly all actives have a fitted effect of over 30% in size. Note: potency is the fitted concentration of half-maximal effect. The method, boiled down: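 Rat S16 Schwann cells stably carrying firefly luciferase driven by a PMP22 intronic element, in 10% FBS, treated 24 h at 37 C. ONE-Glo luminescence normalized to PTC124 control and DMSO (0%); curves classed by r2, magnitude and activity.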
A further assay relates to 7G8. Kind of assay: qHTS profiling for inhibitors of Plasmodium falciparum proliferation (AID 504749). Note: nearly all actives have a fitted effect of over 60% in size. Note: potency is the fitted concentration of half-maximal effect. As to conditions: P. falciparum in erythrocytes, SYBR Green DNA, 72 h; series mostly up to 12.8 µM. The method, boiled down: (§1)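 P. falciparum-infected erythrocytes (0.3% parasitemia, 2.5% hematocrit) incubated with compound 72 h at 37 C, 5% CO2. Parasite DNA detected by SYBR Green after lysis, overnight at room temperature; normalised to 0.29 uM artemisinin and DMSO.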
On the technique in general: qHTS replaces the single test concentration by a dilution series.

In the next assay the test system is ATS189. Described as above. As to conditions: P. falciparum in erythrocytes, SYBR Green DNA, 72 h; series mostly up to 12.8 µM. An outline of the steps: as §1
A further assay concerns CP250. Described as above. As to conditions: P. falciparum in erythrocytes, SYBR Green DNA, 72 h; series mostly up to 12.8 µM. The method, boiled down:
as §1

A further assay relates to DIV14. The assay is described as above. As to conditions: P. falciparum in erythrocytes, SYBR Green DNA, 72 h; series mostly up to 12.8 µM. An outline of the steps:
as §1

A further assay relates to Dd2. The assay is described as above. As to conditions: P. falciparum in erythrocytes, SYBR Green DNA, 72 h; series mostly up to 12.8 µM. An outline of the steps:
as §1

The subject of another assay is HB3. The description is as above. As to conditions: P. falciparum in erythrocytes, SYBR Green DNA, 72 h; series mostly up to 12.8 µM. The method, boiled down:
as §1

The test system of another assay is PAD. Described as above. As to conditions: P. falciparum in erythrocytes, SYBR Green DNA, 72 h; series mostly up to 12.8 µM. The method, boiled down:
as §1

In a further assay the test system is SC27B. Described as above. As to conditions: P. falciparum in erythrocytes, SYBR Green DNA, 72 h; series mostly up to 12.8 µM. The method, boiled down:
as §1

The subject of another assay is TAB165. Described as above. As to conditions: P. falciparum in erythrocytes, SYBR Green DNA, 72 h; series mostly up to 12.8 µM. An outline of the steps:
as §1

For the next assay, the system named is DFO2036. The assay is described as above. As to conditions: P. falciparum in erythrocytes, SYBR Green DNA, 72 h; series mostly up to 12.8 µM. An outline of the steps:
as §1

The target in assay [2] is ATP-dependent 6-phosphofructokinase (Trypanosoma brucei brucei) (UniProt O15648). Kind of assay: qHTS Assay to Find Inhibitors of T. brucei phosphofructokinase: hit validation (AID 492961).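 Note: luminescence reports ADP formed as PFK phosphorylates fructose-6-phosphate with ATP.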 An outline of the steps: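 Inhibition of parasite PFK is measured as reduced ADP formation, quantified via luciferase after ATP depletion. Assay used 0.1 mM ATP, 0.5 mM F6P, 1.25 nM enzyme, 45 min incubation.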
ATP-dependent 6-phosphofructokinase (Trypanosoma brucei brucei), sequence (O15648 whole entry, looked up): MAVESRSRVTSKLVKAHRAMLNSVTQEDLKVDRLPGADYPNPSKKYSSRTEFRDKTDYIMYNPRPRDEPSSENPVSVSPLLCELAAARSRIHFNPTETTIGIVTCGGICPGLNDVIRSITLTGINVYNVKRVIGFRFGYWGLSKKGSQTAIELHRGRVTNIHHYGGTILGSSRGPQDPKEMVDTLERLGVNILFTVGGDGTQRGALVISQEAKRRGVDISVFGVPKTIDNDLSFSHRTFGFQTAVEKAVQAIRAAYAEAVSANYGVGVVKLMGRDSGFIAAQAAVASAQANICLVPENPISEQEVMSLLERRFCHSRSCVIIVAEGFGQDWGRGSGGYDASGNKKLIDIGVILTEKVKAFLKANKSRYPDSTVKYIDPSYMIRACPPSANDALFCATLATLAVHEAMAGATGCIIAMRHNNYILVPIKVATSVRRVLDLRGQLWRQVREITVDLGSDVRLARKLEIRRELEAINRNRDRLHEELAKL

Inconclusive results are not listed. The source made the active and inactive calls. Calls come from the whole dose curve; as a rule, active = well fitted curve in the direction sought with a large enough effect; inconclusive = small, poorly fitted or top-dose-only effect, or another doubt; inactive = no such curve, though single readings can be large; an effect the other way counts as inactive or inconclusive.

`C[C@@]12C=CC(=O)C=C1CCC1C3CC(O)[C@@](O)(C(=O)CO)[C@]3(C)CC(O)[C@]12F` (stereo partly specified): the Potency result (in assay [1]; in the assay on 7G8; with ATS189; in the assay on CP250; in the assay with DIV14; with Dd2) was “inactive” each time. The Potency entry with HB3, in the assay on PAD, in the assay with SC27B and in the assay with TAB165 was “inactive” in each case.
Regarding `CCC(=O)O[C@@]1(C(=O)CCl)C(C)CC2C3CCC4=CC(=O)C=C[C@@]4(C)[C@]3(F)C(O)C[C@]21C` (stereo partly specified), the Potency entry in assay [1] is “inactive”. Moreover, the Potency is 3980 nM (active) in the assay on 7G8, 13500 nM (active) in the assay on DIV14 and 7940 nM (active) in the assay on PAD.
`C[C@]12CCC(=O)C=C1CCC1C2C(=O)C[C@]2(C)C1CC[C@]2(O)C(=O)CO` (stereo partly specified): the Potency entry (in assay [1]; in the assay on 7G8; with ATS189; with CP250; in the assay on Dd2; with HB3) was “inactive” throughout. For the same compound, the Potency result with PAD, in the assay with SC27B and in the assay on TAB165 was “inactive” in each case.
On to `CC1(C)OC2CC(=O)OC[C@@]23C1CC(=O)[C@]1(C)C3CC[C@@]2(C)C(c3ccoc3)OC(=O)C3O[C@@]321` (stereo partly specified), for which the Potency result (in [1]; in the assay on 7G8; in the assay on ATS189; in the assay on CP250; in the assay on DIV14; in the assay on Dd2) was “inactive” each time. The Potency result in the assay on HB3, with PAD, in the assay with SC27B and in the assay on TAB165 was “inactive” each time.
With `COC1OC(CO)C(OC2OC(C(=O)O)C(OC3OC(COS(=O)(=O)O)C(OC4OC(C(=O)O)C(OC5OC(CO)C(OC6OC(C(=O)O)C(OC7OC(COS(=O)(=O)O)C(OC8OC(C(=O)O)=C[C@H](O)C8OS(=O)(=O)O)C(O)C7NC(C)=O)[C@@H](O)C6O)C(O)C5NC(C)=O)[C@@H](O)C4O)C(O)C3NC(C)=O)[C@@H](O)C2O)C(O)C1NC(C)=O` (stereo partly specified), in assay [1], the Potency result was “inactive”. For the same compound, in the assay on 7G8, the Potency is 7080 nM (active).
With `COC(=O)N/N=C/C1=C[N+](=O)c2ccccc2[N+]1=O`, the Potency result (in assay [1]; in the assay on 7G8; in the assay on ATS189; in the assay on CP250; in the assay on DFO2036; in the assay with DIV14) was “inactive” in each case. Further, the Potency entry with Dd2, with HB3, in the assay with PAD, in the assay with SC27B and in the assay on TAB165 was “inactive” each time.
For `COc1ccc(CC(N)C(=O)NC2C(CO)OC(n3cnc4c(N(C)C)ncnc43)C2O)cc1` (stereo unspecified), the Potency was 316 nM (active) in the assay with 7G8; 794 nM (active) in the assay on ATS189; 1260 nM (active) with CP250; 891 nM (active) in the assay with DFO2036; 953 nM (active) in the assay on DIV14; 355 nM (active) in the assay with Dd2. In addition, the Potency in the assay with HB3 was 1000 nM (active); in the assay on PAD, 447 nM (active); in the assay on SC27B, 1000 nM (active); with TAB165, 794 nM (active).
Regarding `OCC1OC(n2cnc3c(=S)nc[nH]c32)C(O)C1O` (stereo unspecified), the Potency in [1] was 2870 nM (active). For the same compound, the Potency result with ATS189, in the assay on CP250, in the assay on DFO2036, with DIV14, with Dd2 and in the assay with HB3 was “inactive” each time. Moreover, the Potency result with PAD, in the assay with SC27B and in the assay on TAB165 was “inactive” each time.
Regarding `C=Cc1c(C)/c2[n-]/c1=C\c1[n-]c(c(CC)c1C)/C=c1\[n-]c3c(c1C)C(=O)C(C(=O)[O-])C=3c1[n-]c(c(C)c1CCC(=O)[O-])\C=2.[Cu].[Na+].[Na+]` (stereo unspecified), the Potency result (in assay [1]; with DFO2036) was “inactive” each time.
Regarding `C#C[C@]1(O)CCC2C3CCC4=CC(=O)CCC4C3CC[C@@]21C` (stereo partly specified), the result in [2] was inactive.
With `CCC1OC(=O)CC(O)C(C)[C@@H](O[C@@H]2OC(C)[C@H](O[C@@H]3C[C@@](C)(O)C(O)C(C)O3)C(N(C)C)C2O)[C@H](CC=O)CC(C)C(=O)/C=C/C(C)=C/[C@@H]1COC1OC(C)C(O)C(OC)[C@@H]1OC` (stereo partly specified), the call in assay [2] was inactive. The Potency in the assay on Dd2 is 891 nM (active).
`CCC(CCC(C)C1CCC2C3CC=C4CC(O)CC[C@@]4(C)C3CC[C@@]12C)C(C)C` (stereo partly specified): the Potency result with 7G8, with ATS189, in the assay with CP250, with DFO2036, with DIV14 and with Dd2 was “inactive” throughout. The Potency entry in the assay with HB3, in the assay with PAD, with SC27B and in the assay on TAB165 was “inactive” throughout.

These data come from PubChem BioAssay (NCATS).
